Values joined by “and” are separate entries in the source; they are usually repeats but may differ in a detail not shown here. Equal entries are not always repeated. Results filed as inconclusive are left out. A call without a number means that no potency is given here. Active and inactive are the calls of the source. Calls follow the shape of the full dose curve.

This assay can be described thus: Primary qHTS to identify inhibitors of SARS-CoV-2 cell entry (AID 1645846). Also: nearly all actives have a fitted effect of over 45% in size. As to conditions: SARS-CoV-2 pseudovirus cell entry assay, luminescence; activity change, negative = inhibition: at 57.1 µM (top of the series) unless noted; series mostly up to 57.1 µM. A digest of the protocol: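 Luminescence readout (Bright-Glo luciferase) 48 h after pseudoparticle addition. HEK293-ACE2 cells, 1500/well; compound pre-incubation 1 h; Normalized to spike PP and bald PP.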
Take `Cc1cc(OI)c(C(C)C)cc1-c1cc(C(C)C)c(OI)cc1C`: the Potency result is “inactive”.
On the same count and under the same terms, to `O=C(O)CN(CCN(CC(=O)O)CC(=O)O)CCN(CC(=O)O)CC(=O)O` belongs “inactive”.
For the compound `CCCC(=O)O[C@]1(C(=O)COC(=O)CC)CC[C@H]2[C@@H]3CCC4=CC(=O)CC[C@]4(C)[C@H]3[C@@H](O)C[C@@]21C`, the activity change, negative = inhibition is -22.2% [at 27.1 µM].
On to `CCN(CC)CCNC(=O)c1cc(S(C)(=O)=O)ccc1OC`, for which the Potency entry is “inactive”.
As to `CC(C)(C)c1ccc(O)cc1`, the activity change, negative = inhibition is -17.1%.
On to `Nc1nc(=O)n([C@@H]2CS[C@H](CO)O2)cc1F`, for which the activity change, negative = inhibition was -20.7%.
As to `O=C(NCCO[N+](=O)[O-])c1cccnc1`, the Potency entry was “inactive”.
The same measure, in the same setting: to `CCCCOCCOC(=O)c1cccnc1` belongs “inactive”.
With `CCn1cc(C(=O)O)c(=O)c2cnc(N3CCCC3)nc21`, the activity change, negative = inhibition came to 0.588% [at 11.3 µM].
For `NS(=O)(=O)c1cc2c(cc1Cl)NC(CC1CCCC1)NS2(=O)=O` (centres undefined), the Potency result was “inactive”.
As to `C=CCc1ccc(O)c(OC)c1`, the Potency result was “inactive”.
Regarding `N#Cc1ccc(C(c2ccc(C#N)cc2)n2cncn2)cc1`, the activity change, negative = inhibition is 0.824% and -10.9%.
As for `Cc1ccccc1C(=O)N1CC/C(=N\OS(=O)(=O)O)c2ccc(Cl)cc21`, the Potency result was “inactive”.
On the same count and under the same terms, to `CC(C)COC(=O)c1ccc(N)cc1` belongs “inactive”.
For the compound `C[C@@H]1O[C@@H]1P(=O)(O)O`, the activity change, negative = inhibition was determined as 1.53% [at 27.1 µM].
Turning to `COC(=O)c1cccnc1`, the Potency entry was “inactive”.
Turning to `CC(C)(Oc1ccc(Cl)cc1)C(=O)OCCCOC(=O)C(C)(C)Oc1ccc(Cl)cc1`, the activity change, negative = inhibition is -28.5%.
In the case of `CC(C)Cc1ccc(CC(=O)O)cc1`, the Potency entry is “inactive”.
In the case of `O=C1c2c(O)cccc2Cc2cccc(O)c21`, the Potency result is “inactive”.
Regarding `NS(=O)(=O)c1cc(Cl)c(Cl)c(S(N)(=O)=O)c1`, the activity change, negative = inhibition was -0.105%.
Take `CN1C(C(=O)Nc2ccccn2)=C(O)c2sccc2S1(=O)=O`: the Potency result was “inactive”.
As for `CCCCC(CC)CNC(=O)CC(C)OC(=O)CCC(=O)O` (centres undefined), the Potency result is “inactive”.
`CCC(C(=O)NC(=O)NC(C)=O)c1ccccc1` (centres undefined): the Potency entry is “inactive”.
As for `CC(C)(C(=O)c1cccnc1)c1cccnc1`, the Potency entry was “inactive”.
For `COc1nccnc1NS(=O)(=O)c1ccc(N)cc1`, the Potency entry was “inactive”.
Take `NS(=O)(=O)c1cc(-c2nn[nH]n2)c(NCc2cccs2)cc1Cl`: the activity change, negative = inhibition was -3.88%.
On to `C/C(=C(\CCO)SS/C(CCO)=C(\C)N(C=O)Cc1cnc(C)nc1N)N(C=O)Cc1cnc(C)nc1N`, for which the activity change, negative = inhibition was -31.6%.
For `CN1C[C@H](C(=O)N[C@]2(C)O[C@@]3(O)[C@@H]4CCCN4C(=O)[C@H](Cc4ccccc4)N3C2=O)C=C2c3cccc4[nH]cc(c34)C[C@H]21`, the activity change, negative = inhibition is -28.9%.
For the compound `O=C(OCC1(COC(=O)c2cccnc2)CCCC(COC(=O)c2cccnc2)(COC(=O)c2cccnc2)C1O)c1cccnc1`, the activity change, negative = inhibition was -30.1%.
Take `CC(C)(C)NCC(O)COc1cccc2c1C[C@H](O)[C@H](O)C2` (some centres undefined): the activity change, negative = inhibition came to 4.34%.
On to `CC1CCc2c(N3CCC(O)CC3)c(F)cc3c(=O)c(C(=O)O)cn1c23` (centres undefined), for which the Potency entry is “inactive”.
As for `COc1ccc(C(=O)NCc2ccc(OCCN(C)C)cc2)cc1OC`, the activity change, negative = inhibition is -12.5%.
Still for that read-out and setting: to `CCN(CC)CC#CCOC(=O)C(O)(c1ccccc1)C1CCCCC1` (centres undefined) belongs -28.2%.
Regarding `C#C[C@]1(O)CC[C@H]2[C@@H]3CCC4=CC(=O)CC[C@@H]4[C@H]3CC[C@@]21CC`, the Potency entry was “inactive”.
`O=C(O)C[C@H](O)C[C@H](O)/C=C/c1c(C2CC2)nc2ccccc2c1-c1ccc(F)cc1`: the activity change, negative = inhibition is -3.35%.
In the case of `S=P(N1CC1)(N1CC1)N1CC1`, the activity change, negative = inhibition was 4.21%.
Take `O=c1cc(O)c(Cl)c[nH]1`: the Potency result was “inactive”.
Take `CCOC(=O)[C@H](CCc1ccccc1)N[C@H]1CCCN2CCC[C@@H](C(=O)O)N2C1=O`: the activity change, negative = inhibition is -27.1%.
`Cc1cccn2c(=O)c(-c3nnn[nH]3)cnc12`: the Potency entry was “inactive”.

The values are drawn from PubChem BioAssay (NCATS).
